# Screening data: PubChem BioAssay, National Center for Advancing Translational Sciences (NCATS)
# CHX counter = counter-screen hit for Shiga toxin inhibitors, cycloheximide. max response, %. cell reporter, cycloheximide protein synthesis inhibition counterscreen. hit rate 12% among 300,000; in the data active = max response mostly above about 13%, no sharp cut-off; inactive = mostly below about 14%; note: read at 38.3 µM for the half of the compounds with a filed dose
# Shiga toxin inh = Shiga toxin inhibition | Vero cells, Shiga toxin protein synthesis inhibition reporter | inhibition, % at 38.7 µM | hit rate 9.2% among 290,000 | AID 2315; in the data active = inhibition mostly above about 28%, no sharp cut-off; inactive = mostly below about 43%
# NS1 inh = inhibitors of influenza NS1 protein function; hit rate 0.4% among 270,000; Potency, µM (doses to about 46.1 µM); calls by dose curve; note: actives are rising curves; nearly all actives have a fitted effect of over 50% in size
#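 OD600 was taken as the measure of yeast growth restored by compound in an NS1-expressing S. cerevisiae strain. Cells had been washed out of glucose medium and diluted 1:100 into galactose -URA medium, pH 6.0.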
# LmPK inh = blocks Leishmania mexicana pyruvate kinase activity; hit rate 0.37% among 290,000; Potency, µM (highest dose often 57.5 µM), hits mostly inhibitors; Q27686; AID 1721; purified LmPK, Kinase-Glo ATP luminescence, 1 h
# Target sequence (Q27686 whole entry, looked up): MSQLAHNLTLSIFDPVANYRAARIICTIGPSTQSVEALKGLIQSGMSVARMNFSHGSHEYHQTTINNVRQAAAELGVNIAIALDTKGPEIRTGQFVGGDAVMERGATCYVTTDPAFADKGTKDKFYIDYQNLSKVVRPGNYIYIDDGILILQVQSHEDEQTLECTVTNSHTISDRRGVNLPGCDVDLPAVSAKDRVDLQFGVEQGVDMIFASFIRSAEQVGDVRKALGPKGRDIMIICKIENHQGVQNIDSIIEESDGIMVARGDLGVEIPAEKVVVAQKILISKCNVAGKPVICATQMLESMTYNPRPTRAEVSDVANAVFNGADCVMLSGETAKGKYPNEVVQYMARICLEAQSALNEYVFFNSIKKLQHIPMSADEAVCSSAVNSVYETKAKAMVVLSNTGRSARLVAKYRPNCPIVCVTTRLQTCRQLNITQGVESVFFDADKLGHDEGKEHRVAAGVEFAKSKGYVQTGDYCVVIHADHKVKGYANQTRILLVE
#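 Purified LmPK (0.1 nM) with 0.5 mM PEP and 0.1 mM ADP in imidazole buffer pH 7.2 with MgCl2/KCl, 1 h at room temperature. ATP formed was read by luciferase luminescence and normalized to no-enzyme and uninhibited controls.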
# Giardia FBPA inh = blocks Giardia fructose-bisphosphate aldolase activity; purified Giardia FBPA; hit rate 0.71% among 290,000; Potency, µM (doses to about 59.6 µM), most hits filed as inhibitors; A8B2U2; AID 2451; note: nearly all actives have a fitted effect of over 55% in size
#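 Giardia FBPA (40 nM reagent) was preincubated 10 min at RT with compound (up to 57.5 uM final), then substrate plus GAPDH/TPI/NAD/arsenate coupling system with diaphorase/resazurin was added; resorufin fluorescence (525/598 nm) was read after 20 min.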
# Hits are given with their value; 0 = inactive; ? = inconclusive; - = no result given; [ ] = another dose, or the depositor's remark. Shown are actives, neighbours in structure and some others; about 14% of the full set was active somewhere. Unless noted, calls come from the whole dose curve; as a rule, active = well fitted curve in the direction sought with a large enough effect; inconclusive = small, poorly fitted or top-dose-only effect, or another doubt; inactive = no such curve, though single readings can be large; an effect the other way counts as inactive or inconclusive.
SMILES,CHX counter,Shiga toxin inh,NS1 inh,LmPK inh,Giardia FBPA inh
Clc1cccc(Nc2ncnc3c2cnn3-c2ccccc2)c1,40,45,0,0,?
CC(C)(C)C1CCCCC1NC(=O)c1ccncc1 (stereo unspecified),0,0,0,0,0
O=C(O)CSc1ncnc2c1oc1ccccc12,0,0,0,0,0
O=C(O)c1coc2ccccc12,0,0,0,0,0
CSc1nnc(-c2cccc(C)c2)n1N,0,0,0,0,0
COc1cccc(-c2cc(=O)c3cc(NC(=O)c4ccccc4)ccc3[nH]2)c1,0,0,0,0,0
COc1cc(NC(=S)N2CCc3ccccc3C2)cc(OC)c1,0,0,-,0,0
CN(C)Cc1c(O)ccc2occ(C(=O)c3ccccc3)c12,25,65,?,0,0
COc1ccc(OC)c(N(CC(=O)N2CCCC2)S(C)(=O)=O)c1,0,0,0,0,0
COc1ccc(NC(=O)c2noc(C(C)C)c2[N+](=O)[O-])cc1,37,50,-,0,0
CCOc1nc2cnccc2n(CC(=O)Nc2c(C)cccc2CC)c1=O,0,0,0,0,-
O=C(NCC(=O)N1CCN(Cc2ccccc2)CC1)c1ccc(Br)cc1,0,0,0,0,-
OC(CN1c2ccccc2Sc2ccccc21)Cn1nnc2ccccc21 (stereo unspecified),16,0,0,0,0
O/N=C1/CC/C(=N\O)c2nn(-c3ccccc3)nc21,31,0,0,?,0
O=C(c1csnn1)N1CCC2(CCCN(Cc3ccccc3)C2)CC1,-,-,-,-,0
CCCN1C(=O)S/C(=C\c2ccc(N3CCOCC3)o2)C1=O,41,98,-,0,?
CCN(CC)S(=O)(=O)c1ccc(N2CCN(C)CC2)c(NC(=O)c2cc(=O)c3ccccc3o2)c1,0,0,0,0,0
CC(c1ccccc1)c1nnc(NC(=O)Nc2ccccc2F)s1 (stereo unspecified),44.9,72.5,0,0,0
c1ccc(-c2ccc(SCc3cccnc3)nn2)nc1,27,137,-,0,?
O=C(NCC1CCCO1)c1ccc2nc(N3CCCCC3)sc2c1 (stereo unspecified),51,88,0,0,0
O=C(O)CSc1nc2ccccc2c(=O)[nH]1,0,0,0,0,0
Cc1ccc(NC(=O)c2cc(-c3cccc(O)c3)on2)cc1C,47,78,0,0,0
COc1cc(NC(=O)Cc2cccs2)c(C(=O)O)cc1OC,0,0,0,0,0
COc1ccccc1-c1noc(-c2ccccc2C(=O)NCC2CCCO2)n1 (stereo unspecified),16,0,0,0,0
CCc1ccccc1NC(=O)COc1cccc(-n2cnnn2)c1,0,0,0,0,0
SMILES,CHX counter,Shiga toxin inh,NS1 inh,LmPK inh,Giardia FBPA inh
O=C(O)CN1C(=O)/C(=C\c2cc(Br)ccc2OCc2ccccc2F)SC1=S,0,0,0,0,0
COc1ccc(NC(=O)NN2CCOCC2)cc1OC,0,0,0,0,0
Cn1ccnc1SCCNC(=O)CCc1nnc(CCc2ccccc2)o1,0,0,0,0,0
CN(C)Cc1c(O)ccc2occ(C(=O)c3ccc(F)cc3)c12,0,0,0,0,0
COCc1cc(C)nc(SCC(=O)Nc2nc(C)cs2)c1C#N,24,0,0,0,0
CCOCCn1c(SC(C)C(C)=O)nc2c1c(=O)[nH]c(=O)n2C (stereo unspecified),0,0,0,0,0
CC(=O)c1ccc(-c2ccc(C(=O)N3CCN(c4ccc(F)cc4)CC3)o2)cc1,20.6,0,-,0,0
COC(=O)[C@@H]1CC[C@H](C)[C@@H](c2ccc(C)cc2)N1C(=O)c1ccc(/C=N\OC[C@@H](C)[C@H](OCc2ccccc2)C(C)C)cc1,-,-,-,-,0[12.9 µM]
Cc1ccc2[nH]c3c(c2c1)CCc1cn[nH]c1-3,25,28,0,0,?
Cc1cc(S(=O)(=O)Nc2ccc(C(=O)NCC(C)(C)N3CCOCC3)cc2)ccc1F,0,0,0,0,-
O=[N+]([O-])c1ccc(C2=Nc3cc(Cl)ccc3OC2)cc1,0,62,0,0,0
O=C(Cn1ccc(=O)[nH]c1=O)NCCO,0,0,-,0,0
CCNC(=O)NC(=O)C(C)Sc1nnc(COc2ccccc2Cl)o1 (stereo unspecified),15,0,0,0,0
COC(=O)CCc1c(C)nn(-c2ccccc2)c1C,25,64,0,0,0
O=C(Cc1sc(Nc2ccccc2)nc1-c1ccccc1)NCc1ccccn1,39,53,-,0,0
COc1ccc(C(C#N)N2CCC(c3ccccc3)=N2)cc1 (stereo unspecified),21,43,0,0,0
COc1ccccc1C1=NC(c2ccc(F)cc2)N=C1C (stereo unspecified),28,88,-,0,0
Cc1ccccc1-c1noc(CCC(=O)NCc2ccco2)n1,0,0,0,0,0
Clc1cccc(Cl)c1C1Nc2cccc3cccc(c23)N1,0,0,0,0,0
Cc1ccc(CNC(=O)CCSCc2ccc(C)cc2)cc1,0,0,0,0,0
O=C(O)CCc1cc(F)c(S(=O)(=O)N2CCN(S(=O)(=O)c3ccc4c(c3)OCCO4)CC2)cc1F,0,0,-,-,-
COc1ccc(C(=O)Nc2ccccc2C(=O)N2CCOCC2)cc1,0,0,0,0,0
O=C(c1ccccc1)c1nc2c(n1O)CCCCC2,32,44,-,0,0
O=C(/C=C/c1cccs1)N1CCN(c2ccccc2F)CC1,15,63,0,0,0
O=C(CN1CCCCCC1)Nc1ccc(Br)cc1,24,0,0,0,0
SMILES,CHX counter,Shiga toxin inh,NS1 inh,LmPK inh,Giardia FBPA inh
COc1cc(-c2nc3oc4ccccc4c(=O)c3c(=O)n2Cc2ccco2)cc(OC)c1OC,21.6,40.0,0,0,0
CC[C@@H](C)[C@@H](O)[C@H](C)C(=O)[C@H](C)/C=C(\C)C[C@H](C)[C@@H]1OC(=O)[C@H]1CC,0,0,-,-,0
O=C(NCCNC(=O)c1ccccn1)c1ccc(Cl)cc1,0,0,0,0,0
C=CCOc1ccc(/C=C/C(=O)OCC(=O)N(C)C2CCS(=O)(=O)C2)cc1 (stereo unspecified),0,0,0,0,-
O=C(O)c1cccc(NC(=S)N/N=C/c2cccnc2)c1,17,0,0,0,?
CCC(C)C1/C=C\CCCC(=O)N1Cc1ccc(C)cc1 (stereo unspecified),0,0,-,-,0
CN(c1ccc(C(=O)Nc2cccnc2)cc1)S(=O)(=O)c1ccccc1,0,0,0,0,0
CCCC(=O)Nc1ccc(NC(=S)NC(=O)c2cccs2)cc1,0,51,0,0,0
Nc1nc2ncc(-c3ccsc3)c(N)n2n1,0,0,-,0,0
CC1CCCCN1C(=O)COC(=O)C1CCN(S(=O)(=O)c2c(Cl)cccc2Cl)CC1 (stereo unspecified),0,0,0,0,-
Cc1ccc(-c2nc(C#N)c(NCc3ccco3)o2)cc1,54,89,0,0,0
CS(=O)(=O)c1ccc(S(=O)CC(=O)OCc2ccccc2)c([N+](=O)[O-])c1 (stereo unspecified),11,0,-,0,?
NC(=S)N/N=C/c1ccc(-c2ccc(Cl)c(Cl)c2)o1,20,0,0,0,0
COc1ccc(-c2ccc(CCC(=O)O)n2-c2ccccc2O)cc1,47,79,0,0,0
Cc1cc(=O)[nH]c(NN=C2C3CC4CC(C3)CC2C4)n1,17.7,0,0,0,?
O=C(Nc1ccccc1)Nc1cccc(-c2cn3cccnc3n2)c1,0,0,0,0,0
CCCC[C@H](CC)CN=C(N)NC(N)=NCCCCCCN=C(N)NC(N)=NC[C@@H](CC)CCCC,-,-,-,-,0
Cc1ccc(C)c(NC(=O)C2CCN(S(=O)(=O)c3ccc4c(c3)NC(=O)CO4)CC2)c1,0,0,0,0,-
CCCCC(=O)OCC(=O)c1[nH]c(C)c(C(C)=O)c1C,39,66,-,0,0
